The source of these data is PubChem BioAssay (NCATS).

Inconclusive results are not listed. Active and inactive are the calls of the source. Unless noted, calls follow the shape of the dose curve; as a rule, active = well fitted curve in the direction sought with a large enough effect; inconclusive = small, poorly fitted or top-dose-only effect, or another doubt; inactive = no such curve, though single readings can be large; an effect the other way counts as inactive or inconclusive.

The nature of the first assay: Cytotoxicity counterscreen for NFkB agonists and antagonists (AID 624476). Also: potency is read from the fitted curve at half-maximal effect. As to activity change, negative = cytotoxicity: % is scaled to controls: 0 for no effect and ±100 for the full control effect. The note with it: NFkB reporter cell line viability counterscreen; series mostly up to 46.1 µM; activity change, negative = cytotoxicity: at the top concentration.
Consider `S=C(NCc1ccc2c(c1)OCO2)N1CCN(c2ncnc3c2oc2ccccc23)CC1`, for which the “activity change, negative = cytotoxicity” value is -70.1% (inactive).
On the same count and under the same terms, then `C[C@]12CC[C@H](O)CC1=CC[C@@H]1[C@H]2CC[C@]2(C)C(c3cccnc3)=CC[C@H]12`, with 2.08% (inactive).
On to `Oc1cccc(-c2nc(N3CCOCC3)c3oc4ncccc4c3n2)c1`, for which the Potency was 0.0833 µM (active).
`COc1ccccc1-c1cccc(-c2c(O)c3cc(C#N)c(Cl)cc3[nH]c2=O)c1`: the “activity change, negative = cytotoxicity” value is -20.2% (inactive).
The same measure, in the same setting: as for `C[C@]1(c2nc3c(C(N)=O)cccc3[nH]2)CCCN1`, the figure is -1.62% (inactive); as for `O=C(c1cc(Cc2n[nH]c(=O)c3ccccc23)ccc1F)N1CCN(C(=O)C2CC2)CC1`, -1.84% (inactive).
On the same count and under the same terms, as for `Cc1ccc(-n2nc(C(C)(C)C)cc2NC(=O)Nc2ccc(OCCN3CCOCC3)c3ccccc23)cc1`, the figure is -2.33% (inactive); as for `COc1cccc2cc(-c3nc(C4CCC(C(=O)O)CC4)n4ncnc(N)c34)[nH]c12` (stereo not drawn), -46.6% (inactive).
The same measure, in the same setting: then `CC(=O)NC(C)c1ccc(Oc2ccc(OC(C)C)cc2)cc1` (stereo not drawn), with -14.7% (inactive); and `CCCS(=O)(=O)Nc1ccc(F)c(C(=O)c2c[nH]c3ncc(Cl)cc23)c1F`, with -23.1% (inactive); and `CCCn1c(=O)c2[nH]c(C34CC5CC3C[C@@H](C5)C4)nc2n(CCC)c1=O`, with -11.4% (inactive).

A further assay is described as follows: qHTS Assay for Identification of Small Molecule Agonists for NFkB Signaling Pathway. (AID 624478).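 Also: compounds tested together with TNF alpha at its EC50 of 10 pM; 0% is about no effect.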 The note with it: NFkB pathway reporter cell assay, agonist mode, cells co-stimulated with 10 pM TNF alpha; series mostly up to 46.1 µM; activation: at the top concentration. Put shortly: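 ME-180 cervical carcinoma, stable NFkB-RE beta-lactamase reporter; 1000 cells/well, overnight attachment; cpd + TNF alpha 10 pM final, 5 h 37 C; LiveBLAzer 2 h RT; FRET 460/530 nm, ex 405 nm.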
Turning to `O=C(NOC[C@H](O)CO)c1ccc(F)c(F)c1Nc1ccc(I)cc1F`, the “activation” value is -1.78% (inactive).
Same read-out and setting: as for `Cc1c(C)c2c(c(C)c1O)CCC(C)(COc1ccc(CC3SC(=O)NC3=O)cc1)O2` (stereo not drawn), the figure is -1.26% (inactive); as for `CN(C)c1ccc(Nc2nc(N)n(C(=O)c3c(F)cccc3F)n2)cc1`, -2.09% (inactive); as for `O=C(Nc1cccnc1)N1CCC(Cc2cccc(Oc3ccc(C(F)(F)F)cn3)c2)CC1`, 3.97% (inactive).
Take `CN(C)C(=O)c1ccc(S(=O)(=O)c2ccc(NC(=O)[C@@](C)(O)C(F)(F)F)c(Cl)c2)cc1`: the “activation” value is 0.912% (inactive).
Still for that read-out and setting: as for `COc1cc2nccc(Oc3ccc(NC(=O)NC4CC4)c(Cl)c3)c2cc1C(N)=O`, the figure is -2.76% (inactive); as for `Cc1cc([C@@H](C)Nc2ccccc2C(=O)O)c2nc(N3CCOCC3)cc(=O)n2c1`, -1.17% (inactive).
Still for that read-out and setting: then `C#Cc1cccc(Nc2ncnc3cc(OCCOC)c(OCCOC)cc23)c1`, with -0.102% (inactive); and `Cc1cc(C=c2sc3nc4ccccc4n3c2=O)c(C)n1-c1ccccc1`, with -0.556% (inactive); and `CCOc1ccn(-c2ccc(F)cc2)c(=O)c1C(=O)Nc1ccc(Oc2ccnc(N)c2Cl)c(F)c1`, with -0.0321% (inactive).
For the compound `O=C(O)c1ccc(-c2c[nH]c3ccc(-c4ccccc4)cc23)cc1C1CCCC1`, the “activation” value was 0.805% (inactive).
The same measure, in the same setting: then `Cc1cc2c(F)c(Oc3ncnn4cc(OC[C@@H](C)O)c(C)c34)ccc2[nH]1`, with 0.3% (inactive); and `CCn1c(-c2nonc2N)nc2c(C#CC(C)(C)O)ncc(OC[C@H]3CCCNC3)c21`, with 6.82% (inactive); and `CC(C)(C)OC(=O)CN(Cc1ccc(Cl)cc1)Cc1ccc([N+](=O)[O-])s1`, with -1.22% (inactive).

The nature of the next assay: qHTS Assay for Identification of Small Molecule Antagonists for NFkB Signaling Pathway. (AID 624479; calls by dose curve; also: potency is read from the fitted curve at half-maximal effect; as to activity change, negative = inhibition: % is scaled to controls: 0 for no effect and ±100 for the full control effect). The note with it: NFkB pathway reporter cell assay, antagonist mode; series mostly up to 38.3 µM; activity change, negative = inhibition: at the top concentration.
Consider `O=C(NOC[C@H](O)CO)c1ccc(F)c(F)c1Nc1ccc(I)cc1F`, for which the “activity change, negative = inhibition” value was -10.2% (inactive).
Same read-out and setting: then `C[C@]12CC[C@H](O)CC1=CC[C@@H]1[C@H]2CC[C@]2(C)C(c3cccnc3)=CC[C@H]12`, with -18.7% (inactive); and `COc1cc(Nc2ncc3c(n2)-c2ccc(Cl)cc2C(c2c(F)cccc2OC)=NC3)ccc1C(=O)O`, with -29.6% (inactive).
For the compound `OCCC#Cc1nc(-c2ccc(F)cc2)c(-c2ccncc2)n1CCCc1ccccc1`, the Potency is 14.9 µM (active).
Take `O=C(c1cc(Cc2n[nH]c(=O)c3ccccc23)ccc1F)N1CCN(C(=O)C2CC2)CC1`: the “activity change, negative = inhibition” value was -12.3% (inactive).
Consider `CN(C)c1ccc(Nc2nc(N)n(C(=O)c3c(F)cccc3F)n2)cc1`, for which the Potency is 14.9 µM (active).
Turning to `COc1cc(F)c(F)c(Nc2ccc(I)cc2F)c1NS(=O)(=O)C1(C[C@H](O)CO)CC1`, the Potency is 5.95 µM (active).
For `CN(C)C(=O)c1ccc(S(=O)(=O)c2ccc(NC(=O)[C@@](C)(O)C(F)(F)F)c(Cl)c2)cc1`, the “activity change, negative = inhibition” value was -13.7% (inactive).
Consider `COc1cc2nccc(Oc3ccc(NC(=O)NC4CC4)c(Cl)c3)c2cc1C(N)=O`, for which the Potency was 18.8 µM (active).
Turning to `Cc1cc([C@@H](C)Nc2ccccc2C(=O)O)c2nc(N3CCOCC3)cc(=O)n2c1`, the “activity change, negative = inhibition” value is 2.02% (inactive).
On the same count and under the same terms, as for `COc1cccc2cc(-c3nc(C4CCC(C(=O)O)CC4)n4ncnc(N)c34)[nH]c12` (stereo not drawn), the figure is -10.2% (inactive).
The same measure, in the same setting: as for `CC(=O)NC(C)c1ccc(Oc2ccc(OC(C)C)cc2)cc1` (stereo not drawn), the figure is -13.4% (inactive); as for `Cc1cc(C=c2sc3nc4ccccc4n3c2=O)c(C)n1-c1ccccc1`, -6.43% (inactive).
`CCOc1ccn(-c2ccc(F)cc2)c(=O)c1C(=O)Nc1ccc(Oc2ccnc(N)c2Cl)c(F)c1`: the Potency is 16.8 µM (active).
Still for that read-out and setting: then `CCCS(=O)(=O)Nc1ccc(F)c(C(=O)c2c[nH]c3ncc(Cl)cc23)c1F`, with 11.9 µM (active).
As to `COc1ccc(COc2cc3oc(=O)c4cc(C(C)O)ccc4c3cc2OC)cc1` (stereo not drawn), the “activity change, negative = inhibition” value is -21.7% (inactive).
Regarding `O=C(O)c1ccc(-c2c[nH]c3ccc(-c4ccccc4)cc23)cc1C1CCCC1`, the Potency was 14.9 µM (active).
Turning to `CC[C@H](Nc1ncnc2nc[nH]c12)c1nc2cccc(F)c2c(=O)n1-c1ccccc1`, the “activity change, negative = inhibition” value is -5.7% (inactive).
In the case of `CC(C)(C)OC(=O)CN(Cc1ccc(Cl)cc1)Cc1ccc([N+](=O)[O-])s1`, the “activity change, negative = inhibition” value is -26% (inactive).

A short description of another assay: Cell Proliferation Assay against the TMD8 Cell Line (AID 651645).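 Also: cells exposed to compound for 48 h before reading.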 The note with it: TMD8 DLBCL cell line proliferation/viability; at 46.1 µM (top of the series) unless noted. The method, boiled down: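 TMD8 ABC DLBCL cells, 500 per well in phenol red-free RPMI with 5% FBS, were treated with compound by pin transfer and incubated 48 hours at 37C, 5% CO2. Viability was read by CellTiter-Glo luminescence, normalised to DMSO (100%) and 9.2 uM bortezomib (0%).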
With `S=C(NCc1ccc2c(c1)OCO2)N1CCN(c2ncnc3c2oc2ccccc23)CC1`, the viability (% of control) turned out to be 26.5%.
As for `CCC(C)n1ncn(-c2ccc(N3CCN(c4ccc(OC[C@H]5CO[C@](Cn6cncn6)(c6ccc(Cl)cc6Cl)O5)cc4)CC3)cc2)c1=O` (stereo partly drawn), the viability (% of control) came out at 77.9%.
On the same count and under the same terms, then `O=C(NOC[C@H](O)CO)c1ccc(F)c(F)c1Nc1ccc(I)cc1F`, with 79.1%; and `C[C@]12CC[C@H](O)CC1=CC[C@@H]1[C@H]2CC[C@]2(C)C(c3cccnc3)=CC[C@H]12`, with 29.5%.
On to `Cc1c(C)c2c(c(C)c1O)CCC(C)(COc1ccc(CC3SC(=O)NC3=O)cc1)O2` (stereo not drawn), for which the viability (% of control) turned out to be 71.7%.
Still for that read-out and setting: as for `Oc1cccc(-c2nc(N3CCOCC3)c3oc4ncccc4c3n2)c1`, the figure is 16.2%.
For the compound `COc1cc(Nc2ncc3c(n2)-c2ccc(Cl)cc2C(c2c(F)cccc2OC)=NC3)ccc1C(=O)O`, the viability (% of control) was 31.4%.
Regarding `COc1ccccc1-c1cccc(-c2c(O)c3cc(C#N)c(Cl)cc3[nH]c2=O)c1`, the viability (% of control) amounted to 86.6%.
Same read-out and setting: then `OCCC#Cc1nc(-c2ccc(F)cc2)c(-c2ccncc2)n1CCCc1ccccc1`, with 67.4%; and `C/C(=C\C(=O)Nc1ccccc1C(=O)O)c1ccc2ccccc2c1`, with 53.7%.
As for `C[C@]1(c2nc3c(C(N)=O)cccc3[nH]2)CCCN1`, the viability (% of control) was found to be 57.1%.
Same read-out and setting: as for `O=C(c1cc(Cc2n[nH]c(=O)c3ccccc23)ccc1F)N1CCN(C(=O)C2CC2)CC1`, the figure is 58.9%; as for `CN(C)c1ccc(Nc2nc(N)n(C(=O)c3c(F)cccc3F)n2)cc1`, 28.9%; as for `COc1cc(F)c(F)c(Nc2ccc(I)cc2F)c1NS(=O)(=O)C1(C[C@H](O)CO)CC1`, 69.3%.
The same measure, in the same setting: then `Cc1ccc(-n2nc(C(C)(C)C)cc2NC(=O)Nc2ccc(OCCN3CCOCC3)c3ccccc23)cc1`, with 66.7%; and `Cc1cc(SCc2sc(-c3ccc(C(F)(F)F)cc3)nc2C)ccc1OCC(=O)O`, with 88.2%; and `CCC(C)(C)C(=O)O[C@H]1C[C@@H](C)C=C2C=C[C@H](C)[C@H](CC[C@@H]3C[C@@H](O)CC(=O)O3)[C@H]21`, with 80.7% [at 15.4 µM].
On to `O=C(Nc1cccnc1)N1CCC(Cc2cccc(Oc3ccc(C(F)(F)F)cn3)c2)CC1`, for which the viability (% of control) is 36.7%.
Still for that read-out and setting: as for `CN(C)C(=O)c1ccc(S(=O)(=O)c2ccc(NC(=O)[C@@](C)(O)C(F)(F)F)c(Cl)c2)cc1`, the figure is 73%; as for `COc1cc2nccc(Oc3ccc(NC(=O)NC4CC4)c(Cl)c3)c2cc1C(N)=O`, 30.4%.
Still for that read-out and setting: as for `Cc1c(CCOc2ccc(C(=O)O)cc2)c2cc(Cl)ccc2n1C(c1ccccc1)c1ccccc1`, the figure is 79.3%; as for `Cc1cc([C@@H](C)Nc2ccccc2C(=O)O)c2nc(N3CCOCC3)cc(=O)n2c1`, 14.9%.
The same measure, in the same setting: then `COc1cccc2cc(-c3nc(C4CCC(C(=O)O)CC4)n4ncnc(N)c34)[nH]c12` (stereo not drawn), with 18.4%; and `C#Cc1cccc(Nc2ncnc3cc(OCCOC)c(OCCOC)cc23)c1`, with 58%; and `Cc1cc(C=c2sc3nc4ccccc4n3c2=O)c(C)n1-c1ccccc1`, with 43.9%.
For `CCOc1ccn(-c2ccc(F)cc2)c(=O)c1C(=O)Nc1ccc(Oc2ccnc(N)c2Cl)c(F)c1`, the viability (% of control) was 53.5%.
The same measure, in the same setting: as for `CCCS(=O)(=O)Nc1ccc(F)c(C(=O)c2c[nH]c3ncc(Cl)cc23)c1F`, the figure is 68.5%; as for `COc1ccc(COc2cc3oc(=O)c4cc(C(C)O)ccc4c3cc2OC)cc1` (stereo not drawn), 57.4%.
Same read-out and setting: as for `O=C(O)c1ccc(-c2c[nH]c3ccc(-c4ccccc4)cc23)cc1C1CCCC1`, the figure is 83.2%.
`CCCn1c(=O)c2[nH]c(C34CC5CC3C[C@@H](C5)C4)nc2n(CCC)c1=O`: the viability (% of control) stood at 30.5%.
Turning to `CC[C@H](Nc1ncnc2nc[nH]c12)c1nc2cccc(F)c2c(=O)n1-c1ccccc1`, the viability (% of control) was found to be 19.3%.
As for `Cc1cc2c(F)c(Oc3ncnn4cc(OC[C@@H](C)O)c(C)c34)ccc2[nH]1`, the viability (% of control) worked out at 42.5%.
Still for that read-out and setting: as for `CCn1c(-c2nonc2N)nc2c(C#CC(C)(C)O)ncc(OC[C@H]3CCCNC3)c21`, the figure is 22.8%.
With `CC(C)(C)OC(=O)CN(Cc1ccc(Cl)cc1)Cc1ccc([N+](=O)[O-])s1`, the viability (% of control) turned out to be 7.07%.
